Screening data from PubChem.
Many of the other results were omitted from the sample, so hits are more common in it than they were.
TbPYK inhibitor – blocks Trypanosoma brucei pyruvate kinase | Q57TT1 | TbPYK enzyme, Kinase-Glo Plus ATP luminescence, 45 min | Potency, µM (highest dose often 76.8 µM), without a hit: top-dose activity, negative = inhibition, most hits filed as inhibitors | 410,000 compounds, 0.12% hits; also: potency is read from the fitted curve at half-maximal effect; % is scaled to controls: 0 for no effect and ±100 for the full control effect; nearly all actives have a fitted effect of over 50% in size
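Enzyme and substrate buffer are dispensed first and compound is pin-transferred. ADP at 130 uM final then starts the reaction, which runs 45 min at room temperature. Detection reagent is added for 10 min before luminescence is imaged.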
CHX counter – affects cycloheximide protein synthesis inhibition readout, counter-screen | cell reporter, cycloheximide protein synthesis inhibition counterscreen | max response, % | 300,000 compounds, 12% hits | AID 2314; in the data active = max response mostly above about 13%, no sharp cut-off; inactive = mostly below about 14%; also: read at 38.3 µM for the half of the compounds with a filed dose; 0% is about no effect
Shiga inhibitor – blocks Shiga toxin action in Vero cells. AID 2315. 290,000 compounds, 9.2% hits. Vero cells, Shiga toxin protein synthesis inhibition reporter. inhibition, % at 38.7 µM; in the data active = inhibition mostly above about 28%, no sharp cut-off; inactive = mostly below about 43%; also: 0% is about no effect
LmPK inh – inhibitors of Leishmania mexicana pyruvate kinase; purified LmPK, Kinase-Glo ATP luminescence, 1 h; Potency, µM (titrated, usually from 57.5 µM), for inactives: at the highest dose activity change, negative = inhibition, actives largely listed as inhibitors; 290,000 compounds, 0.37% hits; also: potency is read from the fitted curve at half-maximal effect; % is scaled to controls: 0 for no effect and ±100 for the full control effect
Target sequence (Q27686 whole entry, looked up): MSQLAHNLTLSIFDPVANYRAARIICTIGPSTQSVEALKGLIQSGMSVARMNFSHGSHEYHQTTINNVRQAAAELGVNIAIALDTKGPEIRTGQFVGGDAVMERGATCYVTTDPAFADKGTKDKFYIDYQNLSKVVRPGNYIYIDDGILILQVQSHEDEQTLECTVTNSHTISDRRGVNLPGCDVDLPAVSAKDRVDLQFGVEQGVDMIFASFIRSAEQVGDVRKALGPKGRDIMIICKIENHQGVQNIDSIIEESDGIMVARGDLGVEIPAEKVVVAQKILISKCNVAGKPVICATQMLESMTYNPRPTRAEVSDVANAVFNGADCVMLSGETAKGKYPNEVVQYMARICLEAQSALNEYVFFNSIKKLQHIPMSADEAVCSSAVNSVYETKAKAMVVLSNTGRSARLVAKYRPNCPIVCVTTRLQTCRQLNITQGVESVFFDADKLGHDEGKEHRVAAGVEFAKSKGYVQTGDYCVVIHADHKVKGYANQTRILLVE
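ATP generated from ADP (0.1 mM) and PEP (0.5 mM) by 0.1 nM LmPK over 1 h at room temperature (pH 7.2 imidazole buffer) was detected by coupled luciferase luminescence. Values were normalized to uninhibited and no-enzyme wells.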
RE007 growth inh – less growth of the S. pombe RE007 Vpr strain; S. pombe RE007 Vpr strain, BacTiter-Glo ATP luminescence, 24 h; Potency, µM (titrated, usually from 92.2 µM), inactives show at the highest dose activity change, negative = less growth, actives largely listed as inhibitors; 360,000 compounds, 0.21% hits; active = well fitted falling curve with a large enough effect; inconclusive = small, poorly fitted or top-dose-only effect; inactive = no such curve, though single readings can be large or run the other way; also: potency is read from the fitted curve at half-maximal effect; % is scaled to controls: 0 for no effect and ±100 for the full control effect; nearly all actives have a fitted effect of over 50% in size
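Fission yeast RE007 carrying one integrated HIV-1 vpr copy, seeded at OD 0.01 in PMG+AL medium with 23 nL pinned compound. Grown 24 h at 30 degrees; viability read by BacTiter-Glo luminescence after 5 min.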
FBPA Giardia inh – blocks Giardia fructose-bisphosphate aldolase activity | Potency, µM (top dose mostly 59.6 µM), for the others: at the highest dose activity, negative = inhibition, most hits filed as inhibitors | A8B2U2 | purified Giardia FBPA | 290,000 compounds, 0.71% hits; also: potency is read from the fitted curve at half-maximal effect; % is scaled to controls: 0 for no effect and ±100 for the full control effect; nearly all actives have a fitted effect of over 55% in size
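Giardia FBPA (40 nM reagent) was preincubated 10 min at RT with compound (up to 57.5 uM final), then substrate plus GAPDH/TPI/NAD/arsenate coupling system with diaphorase/resazurin was added; resorufin fluorescence (525/598 nm) was read after 20 min.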
Active calls of the source: *; i = inactive; u = inconclusive; x = not tested or not shown; [ ] = another dose, or the depositor's remark. Unless noted, calls follow the shape of the dose curve; as a rule, active = well fitted curve in the direction sought with a large enough effect; inconclusive = small, poorly fitted or top-dose-only effect, or another doubt; inactive = no such curve, though single readings can be large; an effect the other way counts as inactive or inconclusive.

SMILES	TbPYK inhibitor	CHX counter	Shiga inhibitor	LmPK inh	RE007 growth inh	FBPA Giardia inh
Cc1nn(-c2ccc(Cl)c(Cl)c2Cl)c(=O)c2ccccc12	-5%	-1	20	3%	-9%	-3%
O=C1CSC(=S)N1/N=C/C=C/c1ccccc1	-8%	10	35	8%	-13%	18%
CN1C(=O)C[C@@H](C(=O)N[C@@H](Cc2cnc[nH]2)C(=O)N2CCC[C@H]2C(N)=O)NC1=O	1%	x	x	x	x	x
CCCC/C=C/[C@H](c1ccccc1)[C@H](CO)Cc1cnc2ccccc2c1	x	-2	13	x	x	6%
COc1ccccc1NC(=O)CN1C(=O)c2cccc3cccc1c23	-5%	x	x	x	x	x
Cc1ccc(NC(=O)CCSc2nnc3ccccn23)cc1	-7%	-2	32	0%	9%	1%
CCCOc1ccc(C(=O)Nc2ccc(Cl)cn2)cc1	-4%	30*	77*	u	-1%	-3%
COc1ccc(N=Cc2nc(-c3ccccc3)oc2OC(C)=O)cc1	1%	-1	14	2%	0%	-8%
O=C(Nc1ccc(Cl)c([N+](=O)[O-])c1)c1ccc2c(c1)OCCO2	-1%	33*	62*	9%	-25%	-9%
Cn1cnnc1SCC(=O)c1ccc2c(c1)CCCC2	-5%	32*	69*	-2%	-16%	u
COc1cc(OC)c(OC)cc1/C=C/c1nc2cc3ccccc3cc2c(=O)n1-c1ccc(F)cc1F	-5%	x	x	x	x	x
O=C(c1ccc(COc2ccccc2Cl)o1)N1CCCC1	0%	16*	24	-6%	-11%	1%
COc1ccc(/C=N/N2CCN(Cc3ccccc3)CC2)cc1	7%	2	4	-3%	3%	0%
Cc1cc(NC(=O)c2ccc3c(c2)OCO3)ccc1NC(=O)c1ccccc1	0%	15	39	-5%	9%	0%
COC(=O)c1c(NC(=O)c2ccc([N+](=O)[O-])o2)sc2c1CCN(C(C)C)C2	-6%	23*	15	0%	-21%	-14%
CCOC(=O)c1oc2ccc(/C=N/O)c(Cl)c2c1C	-1%	29*	37	4%	4%	7%
CCCCNc1cnn(-c2ccccc2)c(=O)c1Cl	-6%	33*	75*	1%	-13%	0%
Cc1ccnc(NC(=O)Nc2ccc(F)cc2)c1	1%	35*	69*	-10%	-30%	-3%
O=C(COc1ccc2ccccc2c1Br)N1CCCCC1	u	62*	89*	-5%	u	x
COc1ccccc1NC(=O)C1=C(C)Nc2nc(SCc3ccccc3C)nn2C1CC(C)C (stereo not given)	-1%	x	x	x	x	x
Nc1ccc(C(=O)N/N=C/c2ccc(N3CCOCC3)s2)cc1	-2%	x	x	x	-3%	x
Cc1ccc(CN=c2c([N+](=O)[O-])nn(-c3cccc(Cl)c3)n2O)cc1	-5%	8	7	4%	-3%	-14%
O=C(OCc1ccccc1)c1cccc(-c2nnc(-c3ccccc3)o2)c1	2%	-5	6	4%	8%	-2%
CS(=O)(=O)c1ccc(C(O)C(CO)NC(=O)C(Cl)Cl)cc1 (stereo not given)	x	x	x	x	x	5%
COc1cc(OC)c(OC)cc1/C=C1/C(=O)N=C(N)N1C	-16%	2	-1	-3%	-22%	-8%
SMILES	TbPYK inhibitor	CHX counter	Shiga inhibitor	LmPK inh	RE007 growth inh	FBPA Giardia inh
O=C(Nc1ccc(F)cc1)c1csc(Cc2ccccc2)n1	-1%	55*	104*	-4%	-15%	0%
O=C(CCCc1ccccc1)Nc1ccc(Br)cc1F	u	55*	x	7%	-10%	-11%
CCOC(=O)c1cccnc1SCC(=O)Nc1ccc(C)cc1	1%	22*	48	5%	16%	-2%
CCOC(=O)c1cc(C#N)c(=S)[nH]c1C	u	6	-5	-6%	24%	-10%
CNc1nc(N2CCc3ccccc32)ncc1F	0%	39*	105*	u	-8%	u
CCc1ccc(NC(=S)N2CCCC(C(F)(F)F)C2)cc1 (stereo not given)	-2%	16*	40	6%	9%	-4%
CN(c1ccc(C(=O)Nc2ccccc2C(F)(F)F)cc1)S(C)(=O)=O	12%	20	41*	0%	-1%	-8%
CCOc1ccc2nc(NC(=O)CSc3nc(SC)ns3)sc2c1	5%	55*	70*	0%	23%	0%
COc1cc(NC(=O)c2cccnc2SC)cc(OC)c1OC	5%	2	-6	-9%	5%	5%
Cc1cc(C)cc(NC(=O)c2cc(S(=O)(=O)N3CCc4ccccc43)cn2C)c1	-3%	x	x	x	x	x
CCOC(=O)c1cc(-c2ccccc2)n(CC(=O)Nc2ccc(CC)cc2)c1C	2%	x	x	x	x	x
CCCOc1ccc(NC(=O)CC2C(=O)N(c3ccc(C)cc3)C(=O)N2C(C)C)cc1 (stereo not given)	0%	x	x	x	x	x
NC(Cc1cnc[nH]1)C(=O)Nc1ccc2ccccc2c1 (stereo not given)	x	x	x	x	x	0%
COc1cc([N+](=O)[O-])ccc1NC(=O)N1CCN(c2cc(-c3noc(C)n3)ccc2C)CC1	-2%	x	x	x	x	x
Cc1ccc(-c2nn(-c3ccccc3)cc2CO)cc1	18%	42*	144*	0%	-23%	11%
Cc1ccc(NC(=O)c2ccc(CSc3nnc(C)s3)cc2)c(C)c1	2%	43*	97*	2%	-1%	-2%
CC(=O)N1CCc2cc(C(=O)CN3CCN(c4ccccc4F)CC3)ccc21	-2%	21*	59*	12%	1%	-18%
Cc1ccc(NC(=O)c2sc(-n3nc(C)c(CCC(C)C)c3C)nc2C)cc1C	-1%	x	x	x	x	x
O=C(CSc1nc2ccccc2o1)NC(=O)NCc1ccccc1	-6%	-3	-12	-6%	-8%	x
COc1ccc(NC(=O)c2cc(C3CC3)on2)c(OC)c1	2%	33*	47*	-3%	-10%	2%
COc1ccc(NC(=O)Cc2ccccc2)cc1	-9%	30*	38*	-10%	9%	0%
CCOc1ccc(NC(=O)N2CCC(c3ccc(C)cc3)C2)cc1 (stereo not given)	-2%	18*	30	5%	9%	7%
CCc1ccccc1NC(=O)N1CCN(c2nnc(C)c3c(C)n(-c4ccccc4)nc23)CC1	-1%	x	x	x	x	x
CC(=O)OCC1OC(C#Cc2ccccc2)C=CC1OC(C)=O (stereo not given)	x	x	x	x	x	-3%[12.9 µM]
CCC/C=N/NC(=O)c1ccccc1O	-9%	18*	47*	5%	9%	-6%
Nc1ccc(-c2nc3c(ccc4ccccc43)[nH]2)cc1	-3%	25*	43*	0%	-10%	-20%
